Measurements from PubChem BioAssay.
Entries with a potency or affinity are not part of this list. Inconclusive results are not listed. The source made the active and inactive calls.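 The calls were made as follows, unless noted: active = falling signal with fitted half-maximal potency no higher than twice the top valid tested dose; inconclusive = poor fit quality, or flat fit spanning -70% to -30%; inactive = potency over limit, rising signal, or flat fit inside 30%.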

What was measured:
[1] = Cryptococcus neoformans growth inhibition, dose response, Alamar Blue, cherry-picks (AID 686998)
[2] = inducers of Cryptococcus neoformans cell lysis, dose response, AK release luminescence, cherry-picks (AID 687000;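 active = fitted dose curve reaches 40% lysis signal rise at or below the highest valid concentration tested for that sample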;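 also: luminescent detection of adenylate kinase leaking from lysed yeast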)
[3] = HepG2 cell cytotoxicity, dose response, cytotoxicity control, cherry-picks, set 2 (AID 687002;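 active = a dose-response fit showing signal loss, with half-maximal concentration no higher than twice the top tested dose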)
[4] = HeLa cell cytotoxicity, dose response, cytotoxicity control, ATP luminescence, cherry-pick samples (AID 687004;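 active = a fitted half-maximal concentration no higher than twice the top valid tested dose, with signal falling as cells die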)

Measured: outcome

C/C=C/c1ccc([C@H]2[C@@H](C#N)N(S(=O)(=O)c3cccc(F)c3)[C@H]2CO)cc1
inactive: all assays above

CCCNC(=O)Nc1ccc2c(c1)C(=O)N(C)C[C@H](OC)[C@@H](C)CN(C(=O)CC)[C@@H](C)CO2
inactive: all assays above

C[C@@H]1CN([C@H](C)CO)C(=O)c2cc(NC(=O)Nc3cccc4ccccc34)ccc2O[C@@H](C)CCCCO[C@@H]1CN(C)Cc1ccc2c(c1)OCO2
inactive: all assays above

O=C(Cc1cccs1)N1CCN(c2ccc([N+](=O)[O-])cc2)CC1
inactive: all assays above

O=C(CN(c1ccc(F)cc1)S(=O)(=O)c1ccccc1)NC1CCCCCC1
inactive: all assays above

O=C(c1cccc(Br)c1)N1CCN(c2ccccn2)CC1
inactive: all assays above

C[C@@H]1CCCCO[C@@H](CN(C)Cc2ccncc2)[C@@H](C)CN([C@@H](C)CO)C(=O)c2cc(NC(=O)c3ccncc3)ccc2O1
inactive: all assays above

Cc1cccc(N2CCN(C(=O)C3CCC(=O)N3C(C)C)CC2C)c1 (stereo unspecified)
inactive: all assays above

O=C(CSc1ncnc2c1cnn2-c1ccccc1)NC1CCS(=O)(=O)C1 (stereo unspecified)
inactive: all assays above

CC(=O)N1[C@@H]2CN(S(=O)(=O)c3ccccc3F)c3ccccc3[C@@H]2[C@@H]1CO
inactive: all assays above

CC(C)NC(=O)Nc1ccc2c(c1)C(=O)N([C@@H](C)CO)C[C@@H](C)[C@@H](CN(C)C(=O)c1ccncc1)OCCCC[C@@H](C)O2
inactive: all assays above

CNC(=O)C[C@H]1CC[C@H]2[C@H](COc3ccc(NC(=O)Nc4ccccc4)cc3C(=O)N2C)O1
inactive: all assays above

COc1ccc(CN(C)C[C@@H]2Oc3ccc(NC(=O)C4CC4)cc3C(=O)N([C@H](C)CO)C[C@H]2C)cc1
inactive: all assays above

Cc1ccc(S(=O)(=O)N2C[C@@H](O)COC[C@@H]3O[C@H](CC(=O)NCc4ccc5c(c4)OCO5)CC[C@H]32)cc1
inactive: all assays above

COc1ccccc1CNC(=O)C[C@@H]1C[C@@H]2c3cc(NC(=O)Nc4ccccc4F)ccc3O[C@@H]2[C@H](CO)O1
inactive: all assays above

CCCNC(=O)C[C@H]1C[C@H]2c3cc(NC(=O)Nc4ccc(OC)cc4)ccc3O[C@H]2[C@@H](CO)O1
inactive: all assays above

O=C(Cc1ccccc1)N[C@H]1C=C[C@@H](CC(=O)N2CCOCC2)O[C@H]1CO
inactive: all assays above

C[C@H]1CN([C@@H](C)CO)C(=O)c2cccc(N(C)C)c2O[C@@H]1CN(C)C(=O)Nc1cccc2ccccc12
inactive: all assays above

Cc1noc(C)c1S(=O)(=O)N(C)C[C@@H]1Oc2c(NC(=O)c3cnccn3)cccc2C(=O)N([C@@H](C)CO)C[C@@H]1C
inactive: all assays above

CCCNC(=O)Nc1ccc2c(c1)C(=O)N(C)C[C@@H](OC)[C@@H](C)CN(C(=O)CC)[C@H](C)CO2
inactive: all assays above

C[C@H]1CN([C@@H](C)CO)C(=O)Cc2cc(NC(=O)C3CC3)ccc2O[C@H]1CN(C)Cc1ccc(-c2ccccc2)cc1
inactive: all assays above

COc1ccc(NC(=O)N(C)C[C@H]2OCCCC[C@H](C)Oc3ccc(NC(=O)C4CCCCC4)cc3C(=O)N([C@@H](C)CO)C[C@@H]2C)cc1
inactive: all assays above

Cc1ccc(S(=O)(=O)Nc2ccc3c(c2)C(=O)N([C@@H](C)CO)C[C@H](C)[C@H](CN(C)S(=O)(=O)c2ccc(Cl)cc2)OCCCC[C@@H](C)O3)cc1
inactive: all assays above

C[C@@H]1CN([C@H](C)CO)C(=O)c2cc(-c3cccc(F)c3)cnc2O[C@H]1CN(C)Cc1ccccc1
inactive: all assays above

C[C@@H]1CN([C@H](C)CO)C(=O)c2cc(NC(=O)CCC(F)(F)F)ccc2O[C@@H](C)CCCCO[C@@H]1CN(C)C(=O)c1ccncc1
inactive: all assays above

CN1[C@@H]2c3ccc(-c4cccnc4)c(=O)n3C[C@@H]2[C@@H](CO)[C@@H]1C(=O)N1CCc2ccccc2C1
inactive: all assays above

O=C(C[C@@H]1CC[C@@H]2[C@H](COC[C@H](O)CN2S(=O)(=O)c2ccc(Oc3ccccc3)cc2)O1)NC1CCC1
inactive: all assays above

CC(C)NC(=O)N1CC[C@@H]2[C@@H](CO)N(C)c3ccc(-c4cccc(F)c4)cc3[C@@H]21
inactive: all assays above

COc1ccc(S(=O)(=O)Nc2ccc3c(c2)C(=O)N([C@H](C)CO)C[C@@H](C)[C@@H](CN(C)C(=O)Nc2ccccc2)O3)cc1
inactive: all assays above

CCC(=O)N1[C@H](C(=O)Nc2ccccc2)[C@@H](CO)[C@@H]2Cn3c(ccc(-c4ccncc4)c3=O)[C@@H]21
inactive: all assays above

CC(C)(C)SCCNC(=O)CN(c1ccc(F)cc1)S(=O)(=O)c1ccccc1
inactive: all assays above

COc1ccc(-c2cnc3c(c2)C(=O)N([C@@H](C)CO)C[C@H](C)[C@@H](CN(C)S(C)(=O)=O)O3)cc1
inactive: all assays above

O=C(N[C@H]1CC[C@@H](CCn2cc(-c3ccccc3)nn2)O[C@@H]1CO)c1cnccn1
inactive: all assays above

CN1C(=O)c2cc(NS(=O)(=O)c3cccc(F)c3)ccc2OC[C@@H]2O[C@@H](CC(=O)O)CC[C@H]21
inactive: all assays above

C[C@@H]1CCCCO[C@H](CN(C)C(=O)c2ccncc2)[C@H](C)CN([C@H](C)CO)C(=O)c2cc(NC(=O)CCC(F)(F)F)ccc2O1
inactive: all assays above

O=C(Cc1cccs1)N1CCN(c2cccc(Cl)c2)CC1
inactive: all assays above

CCCC#Cc1cnc2c(c1)C(=O)N([C@@H](C)CO)C[C@H](C)[C@H](CN(C)C(=O)Nc1cccc(F)c1)O2
inactive: all assays above

CCCN(C)C[C@H]1OCCCC[C@@H](C)Oc2ccc(NC(=O)NC(C)C)cc2C(=O)N([C@@H](C)CO)C[C@H]1C
inactive: all assays above

C[C@@H]1CN([C@H](C)CO)C(=O)c2cc(NS(=O)(=O)c3ccc(Cl)cc3)ccc2O[C@H]1CN(C)S(=O)(=O)c1ccc(F)cc1
inactive: all assays above

COCC#Cc1cnc2c(c1)C(=O)N([C@H](C)CO)C[C@@H](C)[C@@H](CN(C)C(=O)Nc1ccc(OC)cc1)O2
inactive: all assays above

O=C([C@H]1[C@H](CO)[C@H]2Cn3c(cccc3=O)[C@H]2N1CCC(F)(F)F)N1CCCCC1
inactive: all assays above

O=C(C[C@H]1C=C[C@H](NC(=O)Nc2cc(F)ccc2F)[C@@H](CO)O1)NCCCN1CCOCC1
inactive: all assays above

O=C(C[C@@H]1CC[C@H]2[C@@H](COC[C@@H](O)CN2Cc2ccc(Cl)cc2)O1)NCc1cccc(F)c1
inactive: all assays above

CO[C@H]1CN(C)C(=O)c2ccc(NC(C)=O)cc2OC[C@H](C)N(C(=O)c2ccncc2)C[C@@H]1C
inactive: all assays above

C[C@H](CO)N1C[C@H](C)[C@@H](CN(C)Cc2ccncc2)OCCCC[C@H](C)Oc2ccc(NC(=O)NC3CCCCC3)cc2C1=O
inactive: all assays above

CCC(C)(NC=O)C(=O)Nc1c(C)cccc1C (stereo unspecified)
inactive: all assays above

C[C@@H]1CN([C@H](C)CO)C(=O)c2cc(-c3ccc(C#N)cc3)cnc2O[C@@H]1CN(C)C(=O)Nc1ccc(F)cc1
inactive: all assays above

COc1ccc(NC(=O)Nc2ccc3c(c2)C(=O)N([C@H](C)CO)C[C@@H](C)[C@H](CN(C)S(=O)(=O)c2ccc(Cl)cc2)OCCCC[C@@H](C)O3)cc1
inactive: all assays above

C/C=C/c1ccc([C@@H]2[C@@H](CO)N3CCCCN(C(=O)Nc4ccc(OC)cc4)C[C@H]23)cc1
inactive: all assays above

CCC(C)(C(=O)NC1CCCC1)N(C(C)=O)c1ccc(C)cc1 (stereo unspecified)
inactive: all assays above

Cc1ccc(NC(=O)C2(C)CCCN2CC(C)C)cc1C (stereo unspecified)
inactive: all assays above

C[C@H]1CN([C@@H](C)CO)C(=O)c2cc(NC(=O)CCN3CCOCC3)ccc2O[C@@H]1CN(C)Cc1ccc(C(=O)O)cc1
inactive: all assays above

O=C(NC[C@@H]1[C@H](c2ccccc2)[C@@H](CO)N1C(=O)Cc1cccnc1)C1CCC1
inactive: all assays above

COc1ccccc1C#Cc1ccc2c(c1)O[C@@H](CN(C)C(C)=O)[C@@H](C)CN([C@H](C)CO)S2(=O)=O
inactive: all assays above
